# Compound activity from PubChem.
# The list is not random: actives were taken first. Their share in the collection is about 3.1%.
# S16 F2sN tox = S16 Schwann cell cytotoxicity | S16 Pmp22-F2sN Schwann cells viability, CellTiter-Glo, 24 h | Potency, µM (doses to about 57.5 µM), without a hit: at the top dose activity change, negative = cytotoxicity, actives largely listed as cytotoxic | 0.48% of 43,000 active | AID 1508642; also: nearly all actives have a fitted effect of over 65% in size
#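 Used to flag compounds lowering reporter output through toxicity, this quantitative HTS measures ATP-based CellTiter-Glo luminescence in S16 Pmp22-F2sN Schwann cells after 24 h compound exposure at 37C.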
# p53null 39C tox = p53 null cell cytotoxicity, nonpermissive temperature; H1299 p53-null (neo) cells, 39C, ATPlite viability, 24 h; Potency, µM (top dose mostly 46.1 µM), for the others: at the top dose activity, negative = cell killing, hits mostly cytotoxic; 0.97% of 55,000 active; AID 904;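 also: 0% = DMSO only and -100% = full killing by 100 µM tamoxifen; nearly all actives have a fitted effect of over 50% in size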
#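 Cells seeded at 600/well, 37C overnight. Compound added (up to 46 uM), plates shifted to 39C for 24 hr. ATPlite added, luminescence read after 20 min at room temperature.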
# OvCa metastasis = ovarian cancer metastasis inhibition, 3D TME model; SKOV3ip1-GFP adhesion/invasion on 3D omental model, fluorescence; Potency, µM (series often up to 45.8 µM), for the others: top-dose activity change, negative = inhibition, usual class: inhibitors; 0.1% of 46,000 active;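 also: plate controls were DMSO wells for no effect and tomatine positive control wells for full effect; nearly all actives have a fitted effect of over 65% in size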
#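 Primary human omental fibroblast/mesothelial 3D culture pre-formed 48 h. SKOV3ip1-GFP cells added with compounds (0.36-46 umol/L), incubated 2 h RT/16 h 37 C, fixed; GFP cells quantified at 488/509 nm.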
# PMP22 txn = modulates PMP22 transcription in S16 Schwann cells. Potency, µM (highest dose often 57.5 µM), for inactives: at the highest dose activity change, negative = inhibition, usual class: inhibitors. S16 Pmp22-F2sN Schwann cells (luciferase reporters placed in the Pmp22 gene), FLuc/NLuc coincidence luminescence, 24 h. 2% of 43,000 active. AID 1508649; active = clear falling dose curves in both reporters; inconclusive = both reporters move, but less clearly or upward; inactive = either reporter flat; the % is the NLuc reporter signal
#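 qHTS, 1536-well. Cells seeded, compounds added by pin tool, 24 h 37C. Nano-Glo reagent 1 (lysis/FLuc), 10 min RT, read; Stop&Glo, 10 min RT, read NLuc.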
# p53null 32C tox = p53 null cell cytotoxicity, permissive temperature; H1299-neo p53 null cells, ATP luminescence, 24 h, 32C; Potency, µM (highest dose often 46.1 µM), for inactives: at the top dose activity change, negative = cytotoxicity, most hits filed as cytotoxic; 0.62% of 55,000 active; AID 903;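 also: 0% = DMSO only and -100% = full killing by 100 µM tamoxifen; nearly all actives have a fitted effect of over 55% in size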
#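 ATP-content luminescence in p53-null H1299-neo cells after 24 h compound exposure (up to 46 uM) at 32C permissive temperature; 0% and 100% killing set by DMSO and 100 uM tamoxifen; Hill-equation AC50.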
# pS6 MEF inh = inhibitors of mTORC1 signaling in Tsc2-/- p53-/- MEF cells; Tsc2-/- p53-/- MEF, phospho-rpS6 immunofluorescence/PI, 24 h; Potency, µM (doses to about 38.3 µM), inactives show top-dose activity change, negative = inhibition, usual class: inhibitors; 0.78% of 44,000 active;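 also: plate controls were DMSO for no effect and rapamycin for full effect; nearly all actives have a fitted effect of over 50% in size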
#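 Plate MEFs (Tsc2-/-, p53-/-, empty vector) in DMEM/10% FBS; after 24 h add compound, incubate 24 h at 37 degree Celsius; fix in PFA/TX-100, block, stain phospho-rpS6 and 10 uM PI; scan at 488 nm; report % positive cells.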
# * marks the source's active call; other numbers are inactive results; i = inactive; ? = inconclusive; nt = not tested or not shown; [ ] = dose if it differs, or a comment. Unless noted, calls follow the shape of the dose curve; as a rule, active = well fitted curve in the direction sought with a large enough effect; inconclusive = small, poorly fitted or top-dose-only effect, or another doubt; inactive = no such curve, though single readings can be large; an effect the other way counts as inactive or inconclusive. Unless noted, % is scaled to controls: 0 for no effect and ±100 for the full control effect; potency is read from the fitted curve at half-maximal effect.
SMILES,S16 F2sN tox,p53null 39C tox,OvCa metastasis,PMP22 txn,p53null 32C tox,pS6 MEF inh
CN1CCN(C(CNC(=O)C(=O)Nc2cccc(Cl)c2)c2ccc3c(c2)OCO3)CC1 (stereo unspecified),?,32%,?,?,12%,16µM*
Cc1ccc(-n2ncc3c(Nc4cccc(Cl)c4)ncnc32)c(C)c1,0%,8%,10µM*,-40%,3%,0%
COc1ccccc1Cn1cc(C(=O)c2ccc(Cl)cc2)c(=O)c2ccccc21,?,?,?,?,2%,3.3µM*
CC(C)(C)Cn1c(N)nc2ccc(-c3[nH]c(C(C)(C)C)nc3-c3ccc(F)cc3)nc21,nt,nt,3%,nt,nt,nt
COc1ccc(C=CC(=O)Nc2ccccc2C(=O)O)cc1OC,nt,nt,-7%,nt,nt,nt
O=C(NCCc1ccccc1Cl)c1ccc(Cn2c(=O)c3cccn3c3cccnc32)cc1,1%,10µM*,?,?,?,5%
CCN(CC)Cc1ccc2cc(COC(=O)Nc3ccc(C(=O)NO)cc3)ccc2c1,nt,nt,-4%,nt,nt,nt
FC(F)(F)c1cccc(Nc2c3c(nc4ccc(Cl)cc24)CCC3)c1,?,?,-6%,?,?,5.8µM*
CCCN1C(=O)C(O)(CC(=O)c2ccc(C(C)C)cc2)c2ccccc21 (stereo unspecified),?,-6%,-8%,-15%,4%,13µM*
COc1ccc(-c2nnc(SC(C)C(=O)O)o2)cc1 (stereo unspecified),-1%,16µM*,i,4%,?,1%
CCOc1ccc(CNC(=O)CSc2nnc(C)c3c(C)n(-c4ccccc4)nc23)cc1,10%,25µM*,-13%,-23%,22%,0%
COc1cc(C2N=C(N)Nc3nc4ccccc4n32)ccc1OCCC(C)C (stereo unspecified),?,nt,i,?,nt,1%
CNC(=O)c1ccc(-c2cnc3ncc(Cc4ccc5ncccc5c4)n3n2)cc1F,nt,nt,-7%,nt,nt,nt
COc1ccc(-c2[nH]nc3nc(-c4cc(OC)c(OC)c(OC)c4)cc(C(=O)O)c23)cc1,5%,5%,i,11%,-6%,16µM*
N#Cc1c(O)c2c(-c3ccc(-c4ccccc4O)cc3)csc2[nH]c1=O,nt,nt,-12%,nt,nt,nt
Cc1cccc(Nc2nc(Nc3cccc(C)c3)nc(N3CCOCC3)n2)c1,-23%,2%,-15%,?,-6%,1.2µM*
COc1ccccc1NC(=O)C1=C(C)Nc2nc(SCc3cc(C)ccc3C)nn2C1c1ccccc1 (stereo unspecified),10µM*,8%,8%,17µM*,-8%,-3%
CC(C)(O)CCc1ccc(OCc2cc(-c3cccc(OC(F)F)c3)c3ncccc3c2)cc1,nt,nt,8%,nt,nt,nt
Cc1ccccc1NS(=O)(=O)c1ccc2c(c1)NC(=O)CCS2,2%,-14%,i,-13%,-5%,4%
COc1ccccc1CN1C(=O)C(=O)c2cccc(C)c21,?,-12%,-3%,-71%,-5%,-2%
COc1cc(/C=N/OCC(=O)NC23CC4CC(CC(C4)C2)C3)ccc1OCc1ccccc1,nt,43%[1.84 µM],nt,nt,nt,nt
CC(C)c1ccc(NS(=O)(=O)c2ccc3nc(-c4ccccc4)[nH]c3c2)cc1,-26%,20µM*,-2%,?,?,-1%
Cc1ccc(-c2cc(C(=O)N3CCN(c4ccccc4)CC3)c3ccccc3n2)cc1C,-18%,?,-21%,?,13µM*,?
CCC(CC)[C@H](NC(C)=O)[C@@H]1[C@H](O)[C@@H](C(=O)O)C[C@@H]1N=C(N)N,nt,nt,-21%,nt,nt,nt
COc1ccc(Cl)cc1S(=O)(=O)NCc1ccc2c(c1)CCN2C(=O)c1cccc(C)c1,14µM*,?,-9%,11µM*,10%,?
O=C1NC(=O)C(=Cc2ccc(-c3ccc(F)cc3O)o2)S1,nt,nt,-2%,nt,nt,nt
